SNCA expr inh: Primary qHTS assay for inhibitors of alpha-synuclein gene (SNCA) expression; Potency, µM (doses to about 57.2 µM), actives largely listed as inhibitors; 140,000 tested, 0.17% active; HEK-293 SNCA-luciferase knock-in, luminescence, 24 h; note: nearly all actives have a fitted effect of over 45% in size
KDM5B inhibitor: Primary screen for KDM5B Histone Demethylases FDH-coupled qHTS; Lysine-specific demethylase 5B (Homo sapiens), Q9UGL1; KDM5B demethylase, FDH-coupled NADH fluorescence (FDH is formaldehyde dehydrogenase); Potency, µM (doses to about 57.7 µM), usual class: inhibitors; 220,000 tested, 2.6% active; note: nearly all actives have a fitted effect of over 70% in size
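qHTS format, multiple compound concentrations. Buffer 50 mM HEPES pH 7.5/0.01% Tween-20; 200 nM KDM5BΔAP final; 10 min compound preincubation; substrate-mix levels 12.5 µM peptide, 25 µM α-KG, 0.25 mM NAD⁺; 30 min RT; ΔRFU.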
SNCA viab count: GF-AFC viability counterscreen for inhibitors of alpha-synuclein gene (SNCA) expression; HEK-293-SNCA-luc viability, GF-AFC fluorescence, 24 h; 150,000 tested, 0.12% active; AID 1671193, 2021; Potency, µM (titrated, usually from 57.1 µM), most hits filed as cytotoxic; note: nearly all actives have a fitted effect of over 30% in size
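Cytotoxicity counterscreen: after 24 h compound treatment of genome-edited SNCA-luciferase HEK-293 cells, live-cell protease substrate GF-AFC read by fluorescence after 30 min; activity scaled between DMSO (0%) and medium-only (-100%), curves Hill-fitted.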
IP6K1 inh: Primary qHTS assay for small molecule inhibitors of Inositol hexaphosphate kinase 1 (IP6K1). IP6K1 kinase, ADP-Glo luminescence, 2 h; hits give low values. activity change, % (series mostly up to about 58 µM). 140,000 tested, 0.81% active. AID 1645851, 2021; in the data active = activity change below about -25%
Target sequence (Q92551 whole entry, looked up): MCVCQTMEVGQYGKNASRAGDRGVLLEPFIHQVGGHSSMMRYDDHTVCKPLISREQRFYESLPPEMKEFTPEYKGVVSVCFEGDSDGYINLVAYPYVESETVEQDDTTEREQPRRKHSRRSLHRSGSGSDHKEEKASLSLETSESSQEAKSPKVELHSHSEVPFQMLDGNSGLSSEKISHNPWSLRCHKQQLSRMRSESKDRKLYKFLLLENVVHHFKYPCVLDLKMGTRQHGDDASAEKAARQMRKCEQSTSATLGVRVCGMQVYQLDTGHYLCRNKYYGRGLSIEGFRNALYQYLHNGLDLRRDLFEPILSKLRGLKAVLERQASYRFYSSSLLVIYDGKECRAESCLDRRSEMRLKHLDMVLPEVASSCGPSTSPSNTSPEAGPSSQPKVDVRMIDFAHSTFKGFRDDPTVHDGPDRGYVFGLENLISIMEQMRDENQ
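ADP-Glo luminescence measures ADP made by human IP6K1 during a 2 h RT reaction with ATP/IP6 (mix at 1.3 mM/130 uM); top library doses 57.5 and 19.1 uM final.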
Numbers stand for hits; 0 = inactive; ? = inconclusive; - = not tested or not shown; ! = not confirmed by another sample. A selection: hits, their analogues and other compounds. The true share with any hit is near 2.8%. Unless noted, calls come from the whole dose curve; as a rule, active = well fitted curve in the direction sought with a large enough effect; inconclusive = small, poorly fitted or top-dose-only effect, or another doubt; inactive = no such curve, though single readings can be large; an effect the other way counts as inactive or inconclusive.

SMILES	SNCA expr inh	KDM5B inhibitor	SNCA viab count	IP6K1 inh
O=C(Nc1ccc2nnc(-c3ccc(C(=O)N4CCSCC4)cc3)n2c1)C1CCC1	0	28µM	0	0
O=C(NCC(O)c1ccc(F)c(F)c1)c1ccc(=O)[nH]c1 (configuration not stated)	-	0	-	-
Cc1ccc(-c2ccc3nnc(CNC(=O)c4ccco4)n3n2)cc1C	0	22.4µM	0	0
O=C(/C=C/c1ccc(O)cc1)c1ccc(-c2ccccc2)cc1	-	0	-	-
Cc1ccccc1NC(=O)CSc1nc2ccccc2o1	-	0	-	-
Cc1ccc(-c2cnc(CCC(=O)NCCN3CCOCC3)o2)cc1C	-	0	-	-
Cc1noc(C)c1S(=O)(=O)N(C)Cc1ccc(F)cc1	0	0	0	0
CN1CCN(c2cc(N3CC[C@H](CO)[C@H](O)C3)nc(N)n2)CC1	0	0	0	0
Cc1nn2c(c1-c1cccnc1N1CCOCC1)N(Cc1ccc3c(c1)CCO3)CCC2	0	25.1µM	0	0
Cc1c(-c2ccccc2F)[nH]c2ccc(CNS(=O)(=O)C3CC3)cc12	0	28µM	0	0
Cc1cccc(Cc2cnc(NC(=O)CCc3nnc(-c4ccsc4)o3)s2)c1Cl	-	0	-	-
c1ccc(CCc2nc3nccc(-c4ccco4)n3n2)cc1	0	25µM	0	0
O=C(COc1ccccc1)N1CCC2(CC1)CN(c1ncccn1)CC2CO (configuration not stated)	0	22µM	0	0
Cc1cc(C)c(CNC(=O)c2cc(-c3ccc(CO)cc3)cc3c2OCCN3C)c(=O)[nH]1	0	32µM	0	0
COCCNc1ncc(-c2ccc(OC)cc2)c2c1OCC2	0	35µM	0	0
CN(Cc1ccccc1)C(=O)[C@H]1CN(Cc2ccccc2)C[C@H]1C(=O)O	0	0	0	0
O=C(NCCc1noc(C2CC2)n1)NCc1ccc(F)cc1	0	0	0	0
O=C(Nc1cccc(C(F)(F)F)c1)c1nc2c(o1)CCN(Cc1ccccc1)CC2	0	22µM	0	0
CC(C)CN(C)C(=O)c1cc(-c2cnn(C(C)C)c2)nc2cc(F)ccc12	?	28µM	?	0
COc1cccc(-c2nc(-c3c(C)noc3C)cc3c2cc(C)n3CCN(C)C)c1	0	39.8µM	0	0
CN(C)C(=O)CCC[C@@H]1[C@H]2CCCN3CCC[C@@H](CN1C)[C@@H]23	0	0	0	0
Cc1cc(C(=O)COC(=O)c2cc3ccccc3oc2=O)c(C)n1CC1CCCO1 (configuration not stated)	-	0	-	-
COc1ccc(-c2cn3cccnc3n2)cc1NC(=O)c1ccccc1C(F)(F)F	0	?	0	0
Cc1c(C(=O)Nc2ccc(F)c(F)c2)oc2ccc(S(=O)(=O)N3CCCCC3)cc12	0	0	0	0
O=c1ncn(Cc2ccccc2)c2ccc(-c3cccnc3)nc12	0	0	0	0
SMILES	SNCA expr inh	KDM5B inhibitor	SNCA viab count	IP6K1 inh
CCN(CC)CCNC(=O)CS(=O)(=O)Cc1nc(-c2ccccc2C)oc1C	-	0	-	-
Cc1nc(NCC2CC2)ncc1C(=O)O	0	22.4µM	0	0
Cc1cc(C)c2c(C(=O)N3CCN(C)C4(CCN(C)CC4)C3)cc(C)nc2c1	0	25µM	0	0
CCN1CCN(Cc2ccc(NC(=O)c3ccc(C)c(NC(=O)c4cncc(-c5cccs5)c4)c3)cc2C(F)(F)F)CC1	-	-	?	0
COCCc1nc(CNC(=O)C(c2cccc(F)c2)N(C)C)no1 (configuration not stated)	0	22µM	0	0
Cc1cc(C2CCC2)nc(N2C[C@@H](C)[C@@](C)(O)C2)n1	?	28µM	0	0
COCCNC(=O)c1nc2sccn2c1-c1ccccc1	0	-	0	0
CCS(=O)(=O)Nc1ccc(C(=O)N2CCC3(CCCN(C)C3=O)C2)cc1 (configuration not stated)	0	0	0	0
NS(=O)(=O)c1cccc(NC(=O)c2ccc3ccccc3n2)c1	-	0	-	-
O=C(c1cc(F)ccc1F)N1CCC2(CC1)N=C(c1ccc(Cl)cc1)NO2	0	22.4µM	0	0
O=C(c1ccc(N2CCCC2)nc1)N1CCC(N2CCOCC2)CC1	0	?	0	0
CS(=O)(=O)Nc1ccc(C2(C(=O)N3CCN(c4ccccn4)CC3)CCCCC2)cc1	?	22µM	0	0

Screens deposited in PubChem by National Center for Advancing Translational Sciences (NCATS).
